From PubChem BioAssay (NCATS)
Results filed as inconclusive are left out. The source made the active and inactive calls. Calls come from the whole dose curve; as a rule, active = well fitted curve in the direction sought with a large enough effect; inconclusive = small, poorly fitted or top-dose-only effect, or another doubt; inactive = no such curve, though single readings can be large; an effect the other way counts as inactive or inconclusive.

Tests used:
[1] = target: Glutathione peroxidase 1 (Homo sapiens) (UniProt P07203); test: Primary qHTS Assay for Inhibitors of Recombinant Selenoprotein Glutathione Peroxidase 1 (GPX1) (AID 1845191); note: nearly all actives have a fitted effect of over 65% in size; for activity, negative = inhibition: % is set by controls: 0 for no effect and ±100 for the full control effect
In short: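 GPX1 10 nM, GR 100 nM, GSH 1 mM, NADPH 0.5 mM, CHP 0.5 mM (final). 30-min cpd preincubation, RT. Ex340/Em450 read t=0, t=15 min.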

[2] = target: Phospholipid hydroperoxide glutathione peroxidase GPX4 (Homo sapiens) (UniProt P36969); test: Primary qHTS Assay for Inhibitors of Recombinant Selenoprotein Glutathione Peroxidase 4 (GPX4) (AID 1845192); note: nearly all actives have a fitted effect of over 65% in size; for activity change, negative = inhibition: series mostly up to about 50 µM; % is set by controls: 0 for no effect and ±100 for the full control effect
In short: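 qHTS, GR-coupled: GPX4 200 nM + cpd 30 min RT → GSH 1 mM, NADPH 0.5 mM, GR 100 nM → CHP 0.5 mM start; fluor 340/450 at t0 and t15 min; no-enzyme wells as control.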

[3] = target: Luciferin 4-monooxygenase (Photinus pyralis) (UniProt P08659); test: Primary firefly luciferase (FLuc) qHTS assay for identification of artifact compounds. (AID 1845220); note: nearly all actives have a fitted effect of over 60% in size;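 for activity change, negative = inhibition: series mostly up to about 54 µM; plate controls were DMSO vehicle for no effect and no enzyme for full effect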
In short: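 qHTS, 15 min compound preincubation with substrate (10 uM luciferin, 10 uM ATP) at RT, then 10 nM FLuc; 5 min; luminescence; % inhibition vs no-enzyme/DMSO controls, 4-parameter Hill fit.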

[4] = Primary fluorescence-based thiol-reactive (MSTI) qHTS assay for identification of artifact compounds. (AID 1845221);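 note: series mostly up to about 54 µM; thiol-reactive compounds lower the probe fluorescence signal; nearly all actives have a fitted effect of over 65% in size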
In short: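 First, 4 uM MSTI in 2% DMSO/PBS pH 7.4 was dispensed; next, compounds were added; then plates sat 1 h at room temperature without light. Finally, emission at 598 nm was recorded.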

[5] = test system: Nanoluciferase (engineered Oplophorus gracilirostris luciferase); test: Primary Nanoluciferase (NLuc) qHTS assay for identification of artifact compounds. (AID 1845222); note: series mostly up to about 54 µM
In short: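 Luminescence read-out of secreted NLuc in S16 cell conditioned medium (1:55); compounds tested with 15 min RT preincubation, then Nano-Glo substrate 1:100, 5 min. % inhibition vs no-enzyme and DMSO controls, 4-parameter Hill fit.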

[6] = Primary redox qHTS assay for identification of artifact compounds. (AID 1845223);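 note: 0% = DMSO and 100% = reference compound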
In short: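 Redox-cycling detection via DTT (250 uM final) oxidation coupled to Amplex Red (25 uM)/HRP (250 mU/mL) in HBSS. 15 min preincubation plus 30 min after DTT, room temperature. Ex/Em 525/598 nm; 4-parameter Hill fit against DMSO and 10 uM DA3003.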

Sequence of Phospholipid hydroperoxide glutathione peroxidase GPX4 (Homo sapiens) (P36969 whole entry, looked up): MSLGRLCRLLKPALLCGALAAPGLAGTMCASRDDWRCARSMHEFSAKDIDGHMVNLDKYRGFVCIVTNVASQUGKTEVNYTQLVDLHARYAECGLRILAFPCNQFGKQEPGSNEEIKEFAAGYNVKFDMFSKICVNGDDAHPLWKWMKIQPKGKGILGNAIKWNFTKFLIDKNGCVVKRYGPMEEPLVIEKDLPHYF
Sequence of Glutathione peroxidase 1 (Homo sapiens) (P07203 whole entry, looked up): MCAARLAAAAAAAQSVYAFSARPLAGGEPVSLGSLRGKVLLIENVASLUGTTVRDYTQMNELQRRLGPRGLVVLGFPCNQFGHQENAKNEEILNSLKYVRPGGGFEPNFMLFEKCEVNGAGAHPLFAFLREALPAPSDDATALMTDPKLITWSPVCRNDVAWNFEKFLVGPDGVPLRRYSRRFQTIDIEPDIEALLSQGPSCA

COc1ccc(CCc2nc3cc(-c4c(C)noc4C)ccc3n2C[C@H](C)N2CCOCC2)cc1Cl
inactive: Potency [1] | Potency [2] | Potency [3] | Potency [4] | Potency [5] | Potency [6]

CC(C)=CC1C[C@](C)(O)[C@@H]2[C@H]3CCC4[C@@]5(C)CC[C@H](O[C@@H]6OC[C@H](O)[C@H](O[C@@H]7O[C@H](CO[C@@H]8O[C@H](CO)[C@@H](O)[C@H](O)[C@H]8O)[C@@H](O)[C@H](O)[C@H]7O)[C@H]6O[C@@H]6O[C@@H](C)[C@H](O)[C@@H](O)[C@H]6O)C(C)(C)[C@@H]5CC[C@@]4(C)[C@@]34CO[C@@]2(C4)O1 (some centres undefined)
inactive: Potency [1] | Potency [2] | outcome [3] inactive [at 11.6 µM] | activity change, negative = thiol reactive [4] 458% [at 11.5 µM] | activity, negative = inhibition [5] 4.79% [at 11.6 µM] | redox activity (% of DA3003) [6] 14.6% [at 11.5 µM]

C=C(CCO)C(=O)OCC1OCC(OC(=O)C(=C)CCO[C@@H]2O[C@H](COC(=O)C(=C)CCO[C@@H]3O[C@H](CO)[C@@H](O)[C@H](O)[C@H]3O)[C@@H](O)[C@H](O)[C@H]2O)C(O)C1O (some centres undefined)
inactive: Potency [1] | Potency [2] | Potency [3] | Potency [4] | Potency [5] | Potency [6]

CC1(C)CC[C@]2(C(=O)O)CC[C@]3(C)C(=CCC4[C@@]5(C)CC[C@H](O[C@H]6O[C@H](C(=O)O)[C@@H](O)[C@H](O[C@@H]7O[C@H](CO)[C@H](O)[C@H](O)[C@H]7O)[C@H]6O)C(C)(C)C5CC[C@]43C)[C@@H]2C1 (some centres undefined)
inactive: Potency [1] | Potency [2] | activity change, negative = inhibition [3] 1.03% [at 11.6 µM] | activity change, negative = thiol reactive [4] 239% [at 11.5 µM] | activity, negative = inhibition [5] 2.24% [at 11.6 µM] | redox activity (% of DA3003) [6] 8.43% [at 11.5 µM]

CC1(C)CCC[C@]2(C)C1CC=C(CO)[C@H]2CC/C(=C/CO)CO (some centres undefined)
inactive: Potency [1] | Potency [2] | Potency [3] | Potency [4] | Potency [5] | Potency [6]

CC1=CCC2C(C)(C)CCCC2(C)C1CC12OC1C(O)C(CO)=CC2O (centres undefined)
inactive: Potency [1] | Potency [2] | Potency [3] | Potency [4] | Potency [5] | Potency [6]

C=C(CCO)C(=O)OCC1OCC(OC(=O)C(=C)CCO[C@@H]2O[C@H](CO)[C@@H](O)[C@H](O)[C@H]2O)C(O)C1O (some centres undefined)
inactive: Potency [1] | Potency [2] | Potency [3] | Potency [4] | Potency [5] | Potency [6]

OC[C@@]1(O)CO[C@@H](OC[C@H]2O[C@@H](OCc3ccccc3)[C@H](O)[C@@H](O)[C@@H]2O)[C@@H]1O
inactive: Potency [1] | Potency [2] | Potency [3] | Potency [4] | Potency [5] | Potency [6]

O=C(OCC1OC(Oc2ccc(O)cc2COC(=O)C2(O)C(O)CCC(=O)C2OC(=O)C2C=CCC2)C(OC(=O)C2C=CCC2)C(O)C1O)C1C=CCC1 (centres undefined)
inactive: Potency [1] | Potency [2] | Potency [3] | Potency [4] | Potency [5] | Potency [6]
